Results as given in PubChem BioAssay.
Calls of active or inactive are those of the source. Unless noted, no rule for the calls is given here.

Experiments:
[1] = tested on: Wnt5a (protein binding on small-molecule microarray); experiment: Wnt5a binders on small-molecule microarray, primary screen, biophysical, 635/667 nm fluorescence (AID 1142); conditions: 635 nm fluorescence, higher = more signal;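 also: fluorescence read at 667 nm with signal to noise per printed feature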
[2] = cell viability in Huh7 cells, primary screen, cytotoxicity control for HCV replication inhibitor project, CellTiter-Glo luminescence, basal, 48 h (AID 1143); conditions: Huh7 HCV replicon, higher = more signal, called active from +8 up or from −8 down;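 also: Huh7 hepatoma cells carrying a hepatitis C replication reporter with no stimulus; test concentration not given here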
[3] = P. aeruginosa biofilm formation inhibitors, primary screen, PAO1 strain, BacTiter-Glo luminescence, LB-PBS (AID 1144); conditions: 12 h, higher = more signal
[4] = CREB reporter modulators without forskolin, primary screen, cell-based, PC12, CRE-LacZ reporter, unstimulated (AID 1145); conditions: no forskolin, luminescence, 4.5 h, higher = more signal, called active from +8 up or from −8 down
[5] = CREB reporter modulators under forskolin, primary screen, cell-based, PC12, CRE-LacZ reporter, forskolin-stimulated (AID 1146); conditions: luminescence, 4.5 h, higher = more signal, called active from +8 up or from −8 down;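 also: PC12 cells with 6xCRE LacZ reporter stimulated by forskolin 10 µM; beta-galactosidase reporter signal reflecting CREB driven transcription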
[6] = target: Streptavidin (Streptomyces avidinii) (UniProt P22629); experiment: streptavidin binders on small-molecule microarray, primary screen, artefact control for SMM compound annotation, biophysical, 635/667 nm fluorescence (AID 1147); conditions: streptavidin binding, higher = more signal;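 also: signal reflects streptavidin binding to arrayed compounds as a control protein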
Streptavidin (Streptomyces avidinii), sequence (P22629 whole entry, looked up): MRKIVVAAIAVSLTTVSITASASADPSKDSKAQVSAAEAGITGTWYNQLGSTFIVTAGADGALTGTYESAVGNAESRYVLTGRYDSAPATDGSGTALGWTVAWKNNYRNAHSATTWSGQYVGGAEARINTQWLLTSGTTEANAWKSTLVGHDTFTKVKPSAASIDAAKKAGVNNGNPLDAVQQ

[7] = small-molecule binders of probe aInhba, primary screen, biochemical, small-molecule microarray, 635/667 nm fluorescence (AID 1148); conditions: higher = more signal;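 also: score merges 667nm spot fluorescence with signal-to-noise for antibody binding to printed compounds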
Torsin-1A (Homo sapiens) [8] = target: Torsin-1A (Homo sapiens) (UniProt O14656); experiment: torsin A binders from cell lysate, primary screen, small-molecule microarray, wild-type, 635/667 nm (AID 1149); conditions: COS7 hTOR1A-WT lysate, 635 nm fluorescence, higher = more signal
Torsin-1A (Homo sapiens), sequence (O14656 whole entry, looked up): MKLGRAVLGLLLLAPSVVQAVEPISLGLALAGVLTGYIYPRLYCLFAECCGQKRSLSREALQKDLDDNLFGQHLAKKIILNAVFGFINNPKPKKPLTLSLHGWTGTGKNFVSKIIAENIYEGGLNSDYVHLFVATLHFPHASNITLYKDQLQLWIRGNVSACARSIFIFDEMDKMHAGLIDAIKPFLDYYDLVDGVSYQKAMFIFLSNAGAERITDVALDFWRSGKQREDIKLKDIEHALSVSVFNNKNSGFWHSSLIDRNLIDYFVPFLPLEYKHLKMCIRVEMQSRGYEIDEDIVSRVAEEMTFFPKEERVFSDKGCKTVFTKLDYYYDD

Torsin-1A (Homo sapiens) [9] = target: Torsin-1A (Homo sapiens) (UniProt O14656); experiment: small-molecule binders of mutant TOR1A in lysate, primary screen, cell lysate, small-molecule microarray, COS7 lysate, 635/667 nm fluorescence (AID 1150); conditions: COS7 hTOR1A mutant lysate, 635 nm fluorescence, higher = more signal;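 also: score pools 667 nm emission and signal to noise measuring lysate protein binding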
[10] = tested on: Sonic hedgehog protein (Shh); experiment: small-molecule binders of Shh protein, primary screen, biochemical, small-molecule microarray, 635/667 nm fluorescence (AID 1151); conditions: small-molecule microarray binding, 635 nm fluorescence; higher = more signal;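 also: Shh protein binding to compounds spotted on small-molecule microarray slides; score combines spot fluorescence intensity with signal-to-noise across triplicate slides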

SMILES | composite z-score [1] | z-score [2] | z-score [3] | z-score [4] | z-score [5] | composite z-score [6] | composite z-score [7] | composite z-score (Torsin-1A (Homo sapiens) [8]) | composite z-score (Torsin-1A (Homo sapiens) [9]) | composite z-score [10]
CO[C@H]1COC(=O)[C@@H]2CCCN2C(=O)CC=C[C@@H](C)[C@H](OC)COC(=O)CC=C[C@@H]1C | 0.191 | -1.32 (inactive) | -1.11 (inactive) | 2.42 (inactive) | 0.104 (inactive) | -0.689 | -0.0858 | 1.49 | 1.27 | 1.98
O=C1[C@H]2[C@H]3[C@H](O)[C@H](O)CC(=NOC[C@@H](O)COCc4ccco4)[C@H]3CC[C@H]2C(=O)N1C1CCCCC1 | 0.257 | -2.97 (inactive) | -0.925 (inactive) | 3.33 (inactive) | 0.279 (inactive) | -0.112 | 0.158 | 2.07 | 1.64 | 1.54
CC(C)[C@@H](OCc1ccccc1)[C@H](C)C=NO[C@H](C)c1cn([C@H](CO)Cc2ccccc2)nn1 | 0.231 | -1.28 (inactive) | 0.403 (inactive) | 0.987 (inactive) | -0.437 (inactive) | 0.808 | -0.126 | 0.353 | 1.15 | 0.29
COCC(=C=CC[C@@H](O)c1ccccc1OCCO)CCO | 0.0554 | 0.0309 (inactive) | -0.118 (inactive) | 0.914 (inactive) | -0.732 (inactive) | -0.174 | -0.0074 | 0.635 | 0.518 | 0.156
NC(=O)NCC#Cc1ccc2c(c1)[C@]1(C(=O)N2)[C@H](c2ccc(O)cc2)N2[C@H](c3ccccc3)[C@H](c3ccccc3)OC(=O)[C@H]2[C@@H]1C(=O)N1CCCCCCC1 | 0.2 | -0.502 (inactive) | -0.75 (inactive) | -0.231 (inactive) | -0.674 (inactive) | 0.393 | 1.23 | -0.067 | 0.609 | 1.06
Cc1cc(C)c(-c2cc([C@H](C)ON=C3[C@H]4CCn5c(=O)n(-c6ccccc6)c(=O)n5[C@H]4[C@H](O)[C@@H]4O[C@H]34)on2)c(C)c1 | 0.266 | -1.72 (inactive) | 1.96 (inactive) | 0.229 (inactive) | 1.43 (inactive) | 0.548 | -0.0066 | 0.595 | 0.754 | 0.767
O=C1C[C@@H](O)[C@@H](O)[C@@H]2[C@@H]3C(=O)N(c4ccc(F)cc4F)C(=O)[C@@H]3CC[C@@H]12 | -0.0711 | 0.988 (inactive) | -0.356 (inactive) | 0.792 (inactive) | -0.0611 (inactive) | 0.254 | -0.0887 | 0.243 | 0.149 | 0.786
CC(C)(C)N1C(=O)[C@H]2[C@H]3[C@H](O)[C@H](O)CC(=NO[C@@H]4O[C@H](CO)[C@@H](O)[C@H](O)[C@H]4O)[C@@H]3CC[C@H]2C1=O | 0.324 | -2.45 (inactive) | 0.0108 (inactive) | 0.518 (inactive) | 0.217 (inactive) | -0.223 | 0.0051 | 0.217 | 0.254 | 1.53
COc1ccccc1CN1C(=O)c2ccccc2[C@@H](C(=O)NCC(F)(F)F)[C@@H]1c1ccc(CO)cc1 | 0.324 | -1.92 (inactive) | -1.6 (inactive) | 0.504 (inactive) | -1.28 (inactive) | 0.299 | 0.16 | 0.156 | 0.336 | 1.92
CCOC(=O)NN=C1C[C@@H](O)[C@@H](O)[C@@H]2[C@@H]3C(=O)N(C4CCCCC4)C(=O)[C@@H]3CC[C@H]12 | -0.064 | -0.779 (inactive) | 0.786 (inactive) | 0.341 (inactive) | 0.174 (inactive) | -0.0615 | -0.111 | 0.218 | 0.568 | 0.369
NCCCCCNC(=O)[C@@H]1C[C@@H]2C(=O)N3CCC[C@H]3C(=O)N2[C@@H]1c1cccc(OCCO)c1 | 0.369 | 0.902 (inactive) | -0.0862 (inactive) | -0.264 (inactive) | 0.325 (inactive) | 0.899 | 1.15 | -0.0659 | 1.36 | 0.696
C=COC[C@H]1CN2[C@@H](CC[C@@H](C)[C@@H]2c2ccc(Br)cc2)C(=O)O1 | 0.52 | -0.443 (inactive) | -1.13 (inactive) | 1.59 (inactive) | -0.212 (inactive) | -0.0488 | 0.027 | 0.594 | 0.0658 | 1.2
CN(C)CCCNC(=O)[C@@H]1c2ccccc2C(=O)N(Cc2ccccc2)[C@H]1c1ccc(CO)cc1 | -0.142 | 0.143 (inactive) | 0.596 (inactive) | -0.295 (inactive) | -0.877 (inactive) | -0.844 | -0.128 | -0.146 | -0.725 | -0.336
COc1ccc([Si](C)(C)[C@H]2[C@H](CCO)O[C@@]3(C(=O)N(Cc4cccc(NC(=O)[C@H](C)O)c4)c4ccccc43)[C@@H]2C)cc1 | 0.209 | -7.96 (inactive) | -1.52 (inactive) | 3.1 (inactive) | -0.878 (inactive) | 0.394 | -0.0468 | 0.715 | 0.916 | 1.98
C#C[C@@H](CC)O[Si](C#Cc1ccc(Oc2ccccc2)cc1)(C(C)C)C(C)C | 0.142 | -0.533 (inactive) | 0.159 (inactive) | -0.738 (inactive) | 0.0319 (inactive) | -0.149 | -0.0736 | 0.293 | 0.321 | 0.486
CCc1cc2c(nc1CC)CCN(CCC(C)=NO[C@@H](C)c1cc(-c3c(C)cc(C)cc3C)no1)C2 | -0.0627 | -2.21 (inactive) | -0.626 (inactive) | 0.429 (inactive) | 0.446 (inactive) | 1.67 | -0.0762 | -0.233 | 0.0048 | 0.134
CO[C@@H]1COC(=O)CC=C[C@@H](C)[C@@H]2C=C[C@H](O)[C@@H](COC(=O)CCC[C@H]1C)O2 | 0.0796 | -0.493 (inactive) | 0.0169 (inactive) | -2.36 (inactive) | -1.91 (inactive) | 1.35 | -0.118 | 0.858 | 1.6 | 1.55
COC(=O)[C@H](C)NC(=O)CCC1CC(OC(=O)NCCc2ccc(F)cc2)CC2(CCCC(COC(=O)NCC(c3ccccc3)c3ccccc3)O2)O1 (stereo not given in full) | -0.073 | -0.169 (inactive) | -0.0102 (inactive) | 1.27 (inactive) | -0.187 (inactive) | 0.688 | -0.0044 | -0.311 | 0.387 | 0.282
CCOC(=O)NN=C1C[C@@H](O)[C@@H](O)[C@@H]2[C@@H]3C(=O)N(C4CCCCC4)C(=O)[C@@H]3CC[C@@H]12 | 0.133 | 0.392 (inactive) | 0.471 (inactive) | 0.16 (inactive) | 0.366 (inactive) | 0.132 | -0.0987 | 0.597 | 0.726 | 0.0717
CC(C)OC(=O)C=C1C[C@@H](c2ccc(C#N)cc2)O[C@@H](c2ccc(C#N)cc2)O1 | 0.923 | -2.6 (inactive) | 0.618 (inactive) | 2.74 (inactive) | 0.421 (inactive) | 0.77 | 0.165 | 1.99 | 2.06 | 0.292
CCCCC(=C=CC[C@H](O)c1ccccc1OCCO)C[C@H](O)COCc1ccccc1 | -0.0702 | -1.41 (inactive) | 1.44 (inactive) | 3.27 (inactive) | 0.571 (inactive) | 0.395 | -0.0523 | 1.08 | 0.259 | 0.0668
COCCCNC(=O)[C@]1(CCC(=O)OC(C)(C)C)N=C(c2ccc(OCCCO)cc2)O[C@@H]1c1ccccc1N=[N+]=[N-] | 0.951 | -1.41 (inactive) | -1.67 (inactive) | -0.482 (inactive) | -0.478 (inactive) | 1.45 | 0.283 | 1.54 | 1.1 | -0.2
COC(=O)[C@@H]1N=C(c2ccc(OCCCO)cc2)O[C@@H]1c1ccccc1N=[N+]=[N-] | 0.122 | -2.72 (inactive) | -0.943 (inactive) | 1.7 (inactive) | -0.826 (inactive) | 0.937 | 0.168 | 0.131 | 0.51 | -0.0259
